Assay outcomes (PubChem)
Only some compounds are listed: those with a hit (about 2.6% of all), similar ones and a draw of the others.
PKA-R1A activ = activators of PKA-R1A holoenzyme, primary screen, biochemical, fluorescence polarization, Cy5-IP20, bovine R1A, mouse PKAc. cAMP-dependent protein kinase type I-alpha regulatory subunit (Bos taurus) + …. PKA-R1A dissociation; scaled: DMSO 0%, 113 µM cGMP 100%. activation, % at 11.4 µM. 340,000 tested, 0.083% active. AID 504707, 2011;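 active means percent activation above the mean of all tested compounds plus 3 SD, cut at about 19% in these data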;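 further: higher means more PKAc released from R1A so a rise in polarization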
PAFAH2 inh = PAFAH2 enzyme inhibitors, primary screen, biochemical, fluorescence polarization, human; Platelet-activating factor acetylhydrolase 2, cytoplasmic (Homo sapiens), Q99487; recombinant PAFAH2, FP-rhodamine activity probe; inhibition, % at 3.39 µM; 340,000 tested, 0.99% active; AID 492956, 2010;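 active means inhibition above the mean over all tested compounds plus 3 SD, cut at about 30% in these data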;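 further: inhibitors block probe labeling of enzyme so polarization drops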
pPAFAH FP inh = pPAFAH enzyme inhibitors, primary screen, biochemical, fluorescence polarization, human | 330,000 tested, 1.5% active | inhibition, % at 3.39 µM | Platelet-activating factor acetylhydrolase (Homo sapiens), Q13093 | recombinant pPAFAH, FP-rhodamine probe fluorescence polarization;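 active means inhibition above the mean inhibition across the screen plus 3 SD, cut at about 25% in these data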;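 further: inhibitors block binding of the rhodamine activity-based probe so polarization drops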
Target sequence (Q13093 whole entry, looked up): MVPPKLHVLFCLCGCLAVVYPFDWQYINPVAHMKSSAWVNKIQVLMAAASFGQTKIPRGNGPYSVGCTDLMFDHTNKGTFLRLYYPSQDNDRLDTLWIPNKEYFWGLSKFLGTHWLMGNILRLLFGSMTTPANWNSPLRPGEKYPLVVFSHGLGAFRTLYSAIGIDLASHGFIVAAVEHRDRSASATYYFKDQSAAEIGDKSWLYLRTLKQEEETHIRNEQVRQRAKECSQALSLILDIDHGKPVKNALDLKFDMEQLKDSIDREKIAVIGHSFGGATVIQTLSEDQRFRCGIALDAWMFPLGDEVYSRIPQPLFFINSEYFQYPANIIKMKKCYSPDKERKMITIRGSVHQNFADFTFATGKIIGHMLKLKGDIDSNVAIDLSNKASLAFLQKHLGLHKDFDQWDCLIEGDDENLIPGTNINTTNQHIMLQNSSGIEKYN
PAFAH1B3 FP inh = PAFAH1B3 enzyme inhibitors, primary screen, biochemical, fluorescence polarization, human | Platelet-activating factor acetylhydrolase IB subunit alpha1 (Homo sapiens), Q15102 | recombinant PAFAH1B3, FP-rhodamine probe | inhibition, % at 3.39 µM | 340,000 tested, 0.28% active | AID 492972, 2010;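 active means inhibition above the screen-wide average of all tested compounds plus 3 SD, cut at about 25% in these data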
Target sequence (Q15102 whole entry, looked up): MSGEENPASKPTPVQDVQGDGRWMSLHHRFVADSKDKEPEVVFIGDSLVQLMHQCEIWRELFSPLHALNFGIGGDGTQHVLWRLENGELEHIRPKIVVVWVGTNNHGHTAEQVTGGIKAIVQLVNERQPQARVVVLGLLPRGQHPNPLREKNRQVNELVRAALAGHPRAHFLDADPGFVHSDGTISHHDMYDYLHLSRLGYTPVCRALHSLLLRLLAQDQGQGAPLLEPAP
PKA-R2B activ = activators of PKA-R2B holoenzyme, primary screen, biochemical, fluorescence polarization, Cy5-IP20, human | PKA-R2B holoenzyme dissociation; R2B truncated from residue 108, S112A mutant; 0% DMSO only, 100% 113 µM cGMP | 340,000 tested, 0.079% active | AID 504700, 2011 | cAMP-dependent protein kinase catalytic subunit beta (Homo sapiens) + cAMP-dependent … | activation, % at 11.4 µM;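 active means activation above a cutoff set at the mean over all compounds plus 3 SD, cut at about 18% in these data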;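 further: higher means more holoenzyme dissociation and a rise in polarization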
PAFAH1B2 inh = PAFAH1B2 enzyme inhibitors, primary screen, biochemical, fluorescence polarization, human; inhibition, % at 3.39 µM; Platelet-activating factor acetylhydrolase IB subunit alpha2 (Homo sapiens), P68402; 340,000 tested, 1.2% active; recombinant PAFAH1B2, FP-rhodamine activity probe;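 active means inhibition above the mean of all tested compounds plus 3 SD, cut at about 24% in these data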
pPAFAH confirm = pPAFAH (PLA2G7) enzyme inhibitors, confirmation, biochemical, fluorescence polarization, human; shares compounds with pPAFAH FP inh; recombinant pPAFAH, FP-Rh probe fluorescence polarization; inhibition, % at 3.39 µM; 2,300 tested, 72% active; AID 463230, 2010;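 active means mean inhibition of the triplicate above the hit cutoff set for the earlier primary screen, cut at about 25% in these data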
PAFAH2 FP conf = PAFAH2 enzyme inhibitors, confirmation, biochemical, fluorescence polarization, human. AID 493030, 2011. 2,300 tested, 65% active. inhibition, % at 3.39 µM. recombinant PAFAH2, FP-rhodamine activity probe. shares compounds with PAFAH2 inh;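 active means mean inhibition over three repeats above a set limit taken from the earlier primary screen, cut at about 30% in these data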;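 further: inhibitor blocks binding of rhodamine activity probe so polarization falls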
Numbers stand for hits; – = inactive; · = no result given.

SMILES | PKA-R1A activ | PAFAH2 inh | pPAFAH FP inh | PAFAH1B3 FP inh | PKA-R2B activ | PAFAH1B2 inh | PAFAH2 FP conf | others
C[N+](C)(C)CC1CCCC1=O (stereo not given) | – | – | · | – | – | – | ·
CC(C)N1CCN(Cc2cccc([N+](=O)[O-])c2)CC1 | – | 117 | – | – | – | – | –
O=P(Oc1ccccc1)(Oc1ccccc1)C(O)c1ccc(Cl)cc1 (stereo not given) | – | – | – | – | – | – | ·
NC1=Nc2ccccc2Oc2ccccc21 | – | – | – | – | – | – | ·
Cc1cc(C=C2C(=O)NC(=S)NC2=O)c(C)n1C1CCCC1 | – | 34 | – | – | – | – | –
O=C(O)C1C(C(=O)O)C2(Cl)C(Cl)=C(Cl)C1(Cl)C2(Cl)Cl (stereo not given) | – | – | – | – | – | – | ·
COc1ccc(OC)c(N2C(=O)NC(=O)/C(=C/c3ccc([N+](=O)[O-])s3)C2=O)c1 | – | 66 | 62 | 69 | – | 55 | · | pPAFAH confirm=58
Cn1cc(C(=O)OCC(=O)N2CCCCC2)c2ccccc21 | – | – | – | – | – | – | ·
Cn1cc(C(=O)OCC(=O)NC2(C#N)CCCC2)c2ccccc21 | – | 65 | – | – | – | – | 49
Cc1cc(/C=C2\C(=O)NC(=O)N(Cc3ccccc3Cl)C2=O)c(C)n1-c1ccc(C(=O)O)cc1 | – | 34 | – | – | – | – | –
Cn1cc(C(=O)OCC(=O)NC2(C#N)CCCCC2)c2ccccc21 | – | 81 | · | – | – | – | 81
O=C1NC(=O)N(Cc2ccccc2)C(=O)/C1=C\C=C\c1ccco1 | – | – | – | – | – | – | ·
COc1ccc(C(O)P(=O)(Oc2ccccc2)Oc2ccccc2)cc1 (stereo not given) | – | 33 | – | – | – | – | –
CNc1ccc2nc3ccccc3[n+](C)c2c1 | – | 108 | 88 | 100 | – | 99 | · | pPAFAH confirm=81
Cc1ccc(-n2c(C)cc(/C=C3/C(=O)NC(=O)N(Cc4ccco4)C3=O)c2C)cc1 | – | – | – | – | – | – | ·
Cc1ccc(-c2cc(-c3ccccc3)cc(-c3ccccc3)[n+]2-c2ccc(C(=O)O)cc2)cc1 | – | – | 38 | – | – | – | · | pPAFAH confirm=–
O=[N+]([O-])c1ccc(OP(=O)(O)Oc2ccc([N+](=O)[O-])cc2)cc1 | – | – | · | – | – | – | ·
Cc1cc(/C=C2\C(=O)NC(=O)N(c3ccc(F)cc3)C2=O)c(C)n1-c1ccc(C(=O)O)cc1 | – | – | – | – | – | – | ·
Cc1ccccc1-n1c(C)cc(/C=C2/C(=O)NC(=O)N(Cc3ccco3)C2=O)c1C | – | 42 | – | – | – | – | 46
C=CCOC(=O)C1C(C(=O)O)C2(Cl)C(Cl)=C(Cl)C1(Cl)C2(Cl)Cl (stereo not given) | – | 31 | · | – | – | – | –
CCC(C)N1C(=O)/C(=C\c2cc3c4c(c2)CCCN4CCC3)C(=O)NC1=S (stereo not given) | – | 36 | – | – | – | – | –
CN1CCN(c2ccc([N+](=O)[O-])c(N/N=C3\CN4CCC3CC4)c2)CC1 | – | – | – | – | – | – | ·
COc1ccc(-c2nc3ccccc3c(=O)n2-c2ccc(OC)cc2)cc1 | – | – | – | – | – | – | ·
COc1ccccc1C1C([N+](=O)[O-])=C(N)Oc2c1c(=O)oc1ccccc21 (stereo not given) | – | – | – | – | – | – | ·
Oc1c(Cl)cccc1Cc1cc(Cl)cc(Cl)c1O | – | 37 | · | – | – | – | –
SMILES | PKA-R1A activ | PAFAH2 inh | pPAFAH FP inh | PAFAH1B3 FP inh | PKA-R2B activ | PAFAH1B2 inh | PAFAH2 FP conf | others
O=C(C1CC(c2ccc(F)cc2)=NO1)N1CCC2(CC1)OCCO2 (stereo not given) | – | – | – | – | – | – | ·
O=C1/C(=C\c2cccnc2)N2CCC1CC2 | – | – | – | – | – | – | ·
COc1ccc2nc3oc(C(=O)N4CCC5(CC4)OCCO5)cc3cc2c1 | – | – | 44 | – | – | – | · | pPAFAH confirm=36
O=C(COC(=O)c1cccc(O)c1)Nc1ccc(Cl)cc1C(=O)c1ccccc1 | – | – | – | – | – | – | ·
CCCCC(=O)N/N=C/c1c(O)n(Cc2ccc(F)cc2)c(=O)[nH]c1=O | – | – | – | – | – | – | ·
C=CCN(CC=C)C(=O)CCN1CC1C (stereo not given) | – | – | · | – | – | – | ·
CC(N)C(=O)NC1C2C(=C(O)CC(O)C2O)C(=O)OC1(C)C(Cl)Cl (stereo not given) | – | – | · | – | – | – | ·
O=C(C1CC(c2ccc(Cl)c(Cl)c2)=NO1)N1CCC2(CC1)OCCO2 (stereo not given) | – | 41 | 61 | – | – | – | · | pPAFAH confirm=50
Cc1ccccc1Cc1c(C)nc2nc(SCC(=O)N3CCC4(CC3)OCCO4)nn2c1C | – | – | – | – | – | – | ·
O=P(Nc1ccccc1)(Nc1ccccc1)Oc1cccc(Cl)c1 | – | – | – | – | – | – | ·
C[n+]1c2ccccc2nc2ccc(NCCO)cc21 | – | 83 | 72 | 82 | – | 72 | · | pPAFAH confirm=58
COc1ccc(/C=C2\C(=O)NC(=S)N(C)C2=O)cc1C | – | 35 | – | – | – | – | –
CNc1ccc2oc(C[C@H]3O[C@@]4(CC[C@H]3C)O[C@H]([C@H](C)C(=O)c3ccc[nH]3)[C@H](C)C[C@H]4C)nc2c1C(=O)O | – | – | 38 | – | – | – | · | pPAFAH confirm=–
C=CCN1C(=O)/C(=C/c2cc(C)n(-c3cccnc3)c2C)C(=O)NC1=S | – | 31 | – | – | – | – | –
Cc1cc(OCC(=O)N2C[C@H]3C[C@@H](C2)c2cccc(=O)n2C3)c2c(C)cc(=O)oc2c1 | – | 38 | – | – | – | – | –
Cc1cc(Oc2cc(NN3CCCCC3)c([N+](=O)[O-])cc2[N+](=O)[O-])ccc1[N+](=O)[O-] | – | – | – | – | – | – | ·
CCC(=NCC1CCCO1)c1c(O)n(-c2ccccc2C)c(=O)[nH]c1=O (stereo not given) | – | – | – | – | – | – | ·
